In PMC7862700, “An all-to-all approach to the identification of sequence-specific readers for epigenetic DNA modifications on cytosine”:

What was measured:
Assay in all cases: DAPPL (digital affinity profiling via proximity ligation, sequencing); 10 mM Tris-HCl pH 7.5, 50 mM NaCl, 1 mM DTT, 4% glycerol, room temperature, 30 min; GST-TFs on glutathione beads, 16-mer random dsDNA library, 0.1% formaldehyde crosslink after washing; high values mean tight binding
Conditions in all cases: protein: recombinant; tags: N-terminal GST; dsDNA, one strand shown
FLI1 = target: T1, FLI1 (Homo sapiens, UniProt Q01543 1-452)
T1 sequence: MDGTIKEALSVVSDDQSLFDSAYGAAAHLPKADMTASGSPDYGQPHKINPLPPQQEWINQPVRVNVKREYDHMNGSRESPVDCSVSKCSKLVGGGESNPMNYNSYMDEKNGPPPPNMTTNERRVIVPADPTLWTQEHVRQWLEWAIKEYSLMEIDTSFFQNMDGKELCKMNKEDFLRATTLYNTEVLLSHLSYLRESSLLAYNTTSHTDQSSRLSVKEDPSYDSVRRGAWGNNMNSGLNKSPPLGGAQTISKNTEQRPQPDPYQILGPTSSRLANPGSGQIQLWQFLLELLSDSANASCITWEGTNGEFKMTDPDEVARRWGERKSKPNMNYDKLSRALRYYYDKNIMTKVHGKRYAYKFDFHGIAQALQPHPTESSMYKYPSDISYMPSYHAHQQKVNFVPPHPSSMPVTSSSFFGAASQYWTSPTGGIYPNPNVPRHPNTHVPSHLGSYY
How it was run: (§1)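 The binding signal reported is, for every hexamer, its read frequency for a factor over its read frequency for the tag-only sample. Reads came from pools of yeast-expressed, GST-fused human transcription factors on glutathione beads, barcoded with DNA and mixed with that sample, which were incubated with 200 nmole of a random double-stranded 16-mer DNA library in Tris/NaCl/DTT/glycerol buffer at room temperature for 30 min. After washing, the pools were crosslinked with 0.1% formaldehyde, proximity-ligated with BsaI/T4 ligase for 1 h at 37 °C, PCR-amplified and sequenced on an Illumina NextSeq500.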

ELK1 = target: T2, ELK1 (Homo sapiens, UniProt P19419 1-428)
T2 sequence: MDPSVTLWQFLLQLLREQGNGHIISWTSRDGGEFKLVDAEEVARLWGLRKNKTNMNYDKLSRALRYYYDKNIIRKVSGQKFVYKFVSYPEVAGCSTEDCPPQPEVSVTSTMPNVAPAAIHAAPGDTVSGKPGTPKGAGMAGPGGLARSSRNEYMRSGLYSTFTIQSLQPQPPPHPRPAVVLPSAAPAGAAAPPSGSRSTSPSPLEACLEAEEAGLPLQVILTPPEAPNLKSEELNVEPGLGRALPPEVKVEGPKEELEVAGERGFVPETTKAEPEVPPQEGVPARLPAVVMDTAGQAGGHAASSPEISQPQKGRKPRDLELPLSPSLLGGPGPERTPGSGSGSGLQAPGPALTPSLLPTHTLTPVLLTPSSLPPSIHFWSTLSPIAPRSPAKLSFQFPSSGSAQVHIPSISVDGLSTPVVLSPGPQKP
How it was run: as §1

GABPA = target: T3, GABPA (Homo sapiens, UniProt Q06546 1-454)
T3 sequence: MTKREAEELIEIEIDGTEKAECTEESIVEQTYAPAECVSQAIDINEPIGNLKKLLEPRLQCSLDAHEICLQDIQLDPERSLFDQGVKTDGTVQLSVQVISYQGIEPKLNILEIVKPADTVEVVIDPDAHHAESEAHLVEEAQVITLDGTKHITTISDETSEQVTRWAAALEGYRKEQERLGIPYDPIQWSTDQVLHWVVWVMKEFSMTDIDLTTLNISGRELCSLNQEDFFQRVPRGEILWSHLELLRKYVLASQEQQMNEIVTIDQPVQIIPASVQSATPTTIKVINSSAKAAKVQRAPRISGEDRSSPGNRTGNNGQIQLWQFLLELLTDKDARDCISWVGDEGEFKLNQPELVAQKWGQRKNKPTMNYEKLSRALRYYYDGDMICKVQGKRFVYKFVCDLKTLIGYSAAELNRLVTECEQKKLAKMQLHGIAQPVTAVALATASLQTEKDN
How it was run: as §1

ERG = target: T4, ERG (Homo sapiens, UniProt P11308 1-479)
T4 sequence: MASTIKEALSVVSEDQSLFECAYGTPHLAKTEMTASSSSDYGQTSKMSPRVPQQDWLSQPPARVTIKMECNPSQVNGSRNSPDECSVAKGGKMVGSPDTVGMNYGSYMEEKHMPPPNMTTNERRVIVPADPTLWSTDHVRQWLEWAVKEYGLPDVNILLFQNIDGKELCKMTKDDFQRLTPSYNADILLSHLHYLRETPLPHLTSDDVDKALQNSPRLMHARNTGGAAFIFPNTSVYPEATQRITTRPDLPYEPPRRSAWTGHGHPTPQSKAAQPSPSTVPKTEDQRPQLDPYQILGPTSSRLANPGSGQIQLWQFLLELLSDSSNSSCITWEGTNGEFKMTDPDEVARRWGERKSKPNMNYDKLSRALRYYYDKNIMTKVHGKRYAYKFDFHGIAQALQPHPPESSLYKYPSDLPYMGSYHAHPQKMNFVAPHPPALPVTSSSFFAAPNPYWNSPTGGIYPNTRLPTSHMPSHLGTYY
How it was run: as §1

ELF1 = ELF1 (Homo sapiens, UniProt P32519 1-619)
How it was run: as §1

EHF = target: T5, EHF (Homo sapiens, UniProt Q9NZC4 1-300)
T5 sequence: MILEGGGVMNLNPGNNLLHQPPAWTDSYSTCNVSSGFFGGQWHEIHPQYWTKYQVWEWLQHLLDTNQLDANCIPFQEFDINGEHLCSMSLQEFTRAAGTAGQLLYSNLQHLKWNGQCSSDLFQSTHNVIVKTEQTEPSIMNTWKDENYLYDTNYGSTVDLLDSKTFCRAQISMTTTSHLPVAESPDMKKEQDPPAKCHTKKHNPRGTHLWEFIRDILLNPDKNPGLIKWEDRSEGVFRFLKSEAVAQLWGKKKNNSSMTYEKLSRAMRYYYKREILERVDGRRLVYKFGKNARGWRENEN
How it was run: as §1

SPI1 = SPI1 (Homo sapiens, UniProt P17947 1-270)
How it was run: as §1

SPIB = SPIB (Homo sapiens, UniProt Q01892 1-262)
How it was run: as §1

ELK3 = target: T6, ELK3 (Homo sapiens, UniProt P41970 1-407)
T6 sequence: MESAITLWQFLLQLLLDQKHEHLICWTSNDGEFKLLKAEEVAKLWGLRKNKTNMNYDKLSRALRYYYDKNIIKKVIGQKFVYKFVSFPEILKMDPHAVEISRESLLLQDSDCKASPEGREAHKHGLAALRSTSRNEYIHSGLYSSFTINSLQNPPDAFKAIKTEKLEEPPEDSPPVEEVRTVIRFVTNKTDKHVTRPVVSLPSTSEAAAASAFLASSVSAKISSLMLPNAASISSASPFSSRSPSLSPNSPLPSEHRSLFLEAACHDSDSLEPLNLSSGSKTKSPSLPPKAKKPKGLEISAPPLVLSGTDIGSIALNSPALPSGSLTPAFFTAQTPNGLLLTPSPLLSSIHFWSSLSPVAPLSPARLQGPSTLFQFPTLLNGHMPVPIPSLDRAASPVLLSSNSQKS
How it was run: as §1

Sequence of ELF1 (P32519 whole entry): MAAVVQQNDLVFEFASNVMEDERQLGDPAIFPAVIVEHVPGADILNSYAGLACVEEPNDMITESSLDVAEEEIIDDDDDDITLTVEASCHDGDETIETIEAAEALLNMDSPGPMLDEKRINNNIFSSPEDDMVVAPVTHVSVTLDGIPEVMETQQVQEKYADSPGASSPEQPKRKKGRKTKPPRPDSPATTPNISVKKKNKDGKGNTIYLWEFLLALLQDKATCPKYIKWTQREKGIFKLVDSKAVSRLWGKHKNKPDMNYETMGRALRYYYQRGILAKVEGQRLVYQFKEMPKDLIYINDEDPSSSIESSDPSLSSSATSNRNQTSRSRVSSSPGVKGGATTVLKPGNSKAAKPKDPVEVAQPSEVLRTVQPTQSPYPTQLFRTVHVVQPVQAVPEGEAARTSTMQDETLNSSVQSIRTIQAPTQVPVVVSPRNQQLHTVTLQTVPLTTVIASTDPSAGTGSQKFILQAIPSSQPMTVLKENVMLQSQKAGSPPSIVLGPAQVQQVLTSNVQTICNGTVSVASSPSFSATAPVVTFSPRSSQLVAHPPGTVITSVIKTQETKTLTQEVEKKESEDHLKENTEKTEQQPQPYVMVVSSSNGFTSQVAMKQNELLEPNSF
Sequence of SPIB (Q01892 whole entry): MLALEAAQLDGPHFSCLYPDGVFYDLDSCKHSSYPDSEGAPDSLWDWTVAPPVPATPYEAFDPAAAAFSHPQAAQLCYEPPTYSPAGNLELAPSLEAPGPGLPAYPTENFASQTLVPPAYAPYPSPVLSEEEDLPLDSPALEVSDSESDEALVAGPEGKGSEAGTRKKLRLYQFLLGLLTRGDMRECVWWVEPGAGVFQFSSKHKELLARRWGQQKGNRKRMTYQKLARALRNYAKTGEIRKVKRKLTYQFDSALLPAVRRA

Sequence	binding signal (FLI1)	binding signal (ELK1)	binding signal (GABPA)	binding signal (ERG)	binding signal (ELF1)	binding signal (EHF)	binding signal (SPI1)	binding signal (SPIB)	binding signal (ELK3)
TGCTAA	1.24 fold enrichment (6-mer frequency, TF over GST control)	1.37 fold enrichment (6-mer frequency, TF over GST control)	1.18 fold enrichment (6-mer frequency, TF over GST control)	1.23 fold enrichment (6-mer frequency, TF over GST control)	1.22 fold enrichment (6-mer frequency, TF over GST control)	1.27 fold enrichment (6-mer frequency, TF over GST control)	1.34 fold enrichment (6-mer frequency, TF over GST control)	1.28 fold enrichment (6-mer frequency, TF over GST control)	1.29 fold enrichment (6-mer frequency, TF over GST control)
TCACCT	1.25 fold enrichment (6-mer frequency, TF over GST control)	1.31 fold enrichment (6-mer frequency, TF over GST control)	1.27 fold enrichment (6-mer frequency, TF over GST control)	1.23 fold enrichment (6-mer frequency, TF over GST control)	1.2 fold enrichment (6-mer frequency, TF over GST control)	1.21 fold enrichment (6-mer frequency, TF over GST control)	1.21 fold enrichment (6-mer frequency, TF over GST control)	1.13 fold enrichment (6-mer frequency, TF over GST control)	1.22 fold enrichment (6-mer frequency, TF over GST control)
GTTTAA	1.19 fold enrichment (6-mer frequency, TF over GST control)	1.19 fold enrichment (6-mer frequency, TF over GST control)	1.13 fold enrichment (6-mer frequency, TF over GST control)	1.13 fold enrichment (6-mer frequency, TF over GST control)	1.13 fold enrichment (6-mer frequency, TF over GST control)	1.17 fold enrichment (6-mer frequency, TF over GST control)	1.16 fold enrichment (6-mer frequency, TF over GST control)	1.27 fold enrichment (6-mer frequency, TF over GST control)	1.26 fold enrichment (6-mer frequency, TF over GST control)
TACTTG	1.39 fold enrichment (6-mer frequency, TF over GST control)	1.39 fold enrichment (6-mer frequency, TF over GST control)	1.34 fold enrichment (6-mer frequency, TF over GST control)	1.18 fold enrichment (6-mer frequency, TF over GST control)	1.32 fold enrichment (6-mer frequency, TF over GST control)	1.32 fold enrichment (6-mer frequency, TF over GST control)	1.27 fold enrichment (6-mer frequency, TF over GST control)	1.44 fold enrichment (6-mer frequency, TF over GST control)	1.35 fold enrichment (6-mer frequency, TF over GST control)
CCCATA	1.23 fold enrichment (6-mer frequency, TF over GST control)	1.26 fold enrichment (6-mer frequency, TF over GST control)	1.33 fold enrichment (6-mer frequency, TF over GST control)	1.24 fold enrichment (6-mer frequency, TF over GST control)	1.21 fold enrichment (6-mer frequency, TF over GST control)	1.13 fold enrichment (6-mer frequency, TF over GST control)	1.18 fold enrichment (6-mer frequency, TF over GST control)	1.34 fold enrichment (6-mer frequency, TF over GST control)	1.21 fold enrichment (6-mer frequency, TF over GST control)
TATGAC	1.31 fold enrichment (6-mer frequency, TF over GST control)	1.34 fold enrichment (6-mer frequency, TF over GST control)	1.37 fold enrichment (6-mer frequency, TF over GST control)	1.31 fold enrichment (6-mer frequency, TF over GST control)	1.34 fold enrichment (6-mer frequency, TF over GST control)	1.23 fold enrichment (6-mer frequency, TF over GST control)	1.27 fold enrichment (6-mer frequency, TF over GST control)	1.4 fold enrichment (6-mer frequency, TF over GST control)	1.32 fold enrichment (6-mer frequency, TF over GST control)
GATTCA	1.11 fold enrichment (6-mer frequency, TF over GST control)	1.15 fold enrichment (6-mer frequency, TF over GST control)	1.17 fold enrichment (6-mer frequency, TF over GST control)	1.11 fold enrichment (6-mer frequency, TF over GST control)	1.17 fold enrichment (6-mer frequency, TF over GST control)	1.18 fold enrichment (6-mer frequency, TF over GST control)	1.16 fold enrichment (6-mer frequency, TF over GST control)	1.04 fold enrichment (6-mer frequency, TF over GST control)	1.1 fold enrichment (6-mer frequency, TF over GST control)
